Inconclusive results are not listed. Unmarked numbers belong to inactive results. Calls come from the whole dose curve; as a rule, active = well fitted cell-killing curve with a large enough effect in the repeat runs; inconclusive = weak or mixed curves, or effect the other way; inactive = no such curve, though single readings can be large or run the other way.
test: qHTS assay to identify small molecule antagonists of the progesterone receptor (PR) signaling pathway - cell viability counter screen (AID 1346798); conditions: PR-UAS-bla HEK293T viability, CellTiter-Glo luminescence, 16 h; series mostly up to 92.4 µM; activity change, negative = cytotoxicity: at the top concentration; note: nearly all actives have a fitted effect of over 50% in size
Text: National Center for Advancing Translational Sciences [NCATS]
NIH Chemical Genomics Center [NCGC]
U.S. Environmental Protection Agency [EPA]
National Institutes of Environmental Health Sciences [NIEHS]
National Toxicology Program [NTP]
U.S. Food and Drug Administration [FDA]
Progesterone receptor (PR), a nuclear hormone receptor, plays an important role in development, metabolic homeostasis and reproduction. It is activated by the steroid hormone progesterone. Endocrine disrupting chemicals (EDCs) and their interactions with steroid hormone receptors like PR causes disruption of normal endocrine function. To identify the compounds that inhibit PR signaling, a PR-UAS-bla GripTite cell line i.e. PR-UAS-bla HEK293T (Invitrogen, Carlsbad, CA, USA) containing a beta-lactamase reporter gene under the control of an UAS response element was used to screen Tox21 10K compound library. The cytotoxicity of the Tox21 compound library against the PR-bla cell line was tested in parallel by measuring the cell viability using CellTiter-Glo assay in the same wells.
Tox21 Assay Protocol Summary:
PR-UAS-bla HEK293T cells were dispensed at 3,000 cells/4 uL of assay medium containing 2% charcoal stripped FBS per well into black wall/clear-bottom 1536-well plates using a Multidrop Combi (ThermoFisher Scientific, Waltham, MA) dispenser. After the assay plates were incubated at a 37C and 5% CO2 for 4 hr, 23 nL of compounds dissolved in DMSO, positive controls or DMSO only was transferred to the assay plate by a Pintool station (Kalypsys, San Diego, CA), followed by addition of 1 uL of R5020 in assay medium using a Flying Reagent Dispenser (FRD, Aurora Discovery, San Diego, CA). The plates were incubated at 37C and 5% CO2 for 16 hr. Then 1 uL of LiveBLAzer B/G FRET substrate was added using a Flying Reagent Dispenser, the plates were incubated at room temperature for 2 hours, and fluorescence intensity was measured by an Envision plate reader (PerkinElmer, Shelton, CT). For cell viability readout that measures cytotoxicity, 4 uL/well of CellTiter-Glo reagent was added into the assay plates using a FRD. After 30 min incubation at room temperature, the luminescence intensity in the plates was measured using a ViewLux (PerkinElmer) plate reader.
% is set by controls: 0 for no effect and ±100 for the full control effect.

Structure (SMILES)	activity change, negative = cytotoxicity
CCc1cc(S(=O)(=O)O)c2cc(C(C)C)cccc1-2	-17.3% [at 42.5 µM]
CO[Si](OC)(OC)OC	-1.02%
CC(C)(C)C(=O)/C=C/c1ccc(Cl)cc1	8.97%
C=CCOCC(O)CS(=O)(=O)O (stereo not given)	10.8%
COc1cc(C(=O)N2CCOCC2)cc(OC)c1OC	6.55% [at 42.5 µM]
CSc1nc(NC2CC2)nc(NC(C)(C)C)n1	-20.1%
CCO[Si](CCCN=C=O)(OCC)OCC	4.47%
Cc1c(F)cc2c(=O)c(C(=O)O)cn3c2c1CCC3C (stereo not given)	8.07% [at 42.5 µM]
Cc1cc(C)cc(OCC2CNC(=O)O2)c1 (stereo not given)	-2.61% [at 42.5 µM]
C[C@H](O)C(=O)Nc1c(I)c(C(=O)NC(CO)CO)c(I)c(C(=O)NC(CO)CO)c1I	-2.67% [at 42.5 µM]
CC(C)(C)N(CCO)CCO	-8.03%
CC(C)COC(=O)c1ccccc1O	16.5%
N[C@@H](CS)C(=O)O	-9.94%
CO	11.8%
CN(C)C(=O)Nc1ccccc1	4.14%
Oc1cc(O)c2c(c1)O[C@H](c1ccc(O)c(O)c1)[C@H](O)C2	3.42% [at 42.5 µM]
C=C(C)C(=O)NCCCN(C)C	2.46%
Oc1ccc2c(c1)OC[C@@H](N1CCC(O)(c3ccc(F)cc3)CC1)[C@H]2O	16.2% [at 42.5 µM]
C=C(C)[C@H]1CC=C(C)CC1	9.6%
C1CCCCCCCCCCC1	8.3% [at 18.9 µM]

Structure (SMILES)	activity change, negative = cytotoxicity
CC(=O)c1ccc(C)cc1	5.98%
O=C(O)c1ccccc1S	1.22% [at 42.5 µM]
CCN1CCN(c2cc3c(cc2F)c(=O)c(C(=O)O)cn3C2CC2)CC1	6.97% [at 42.5 µM]
CCCCCC[C@@H](CCC)C(=O)O	-29.2% [at 42.5 µM]
CSc1ccc(C=O)cc1	5.16%
Nc1[nH]c(=O)ncc1F	0.497% [at 42.5 µM]
CCCCCCCCCCCCCCC	-13.8%
C=CCn1c(=O)n([C@@H]2O[C@H](CO)[C@@H](O)[C@H]2O)c2nc(N)[nH]c(=O)c21	-5.16% [at 42.5 µM]
CCCOCC(C)OCC(C)O (stereo not given)	23%
N#CC1(O)CCCCC1	17.8%
Nc1cc(C(Cl)=C(Cl)Cl)c(S(N)(=O)=O)cc1S(N)(=O)=O	-0.961% [at 42.5 µM]
C=C(C)C(=O)OCCC(C)OC(=O)C(=C)C (stereo not given)	-2.79%
CC/C=C\CCCCO	-1.02%
[O-][N+](=Nc1ccccc1)c1ccccc1	-0.243%
CC1=CCC2C(C1)C2(C)C (stereo not given)	16.1%
O=C(O)C1CCC1	6.94% [at 42.5 µM]
NCCNC(=O)c1ccc(Cl)cn1	-5.52% [at 42.5 µM]
COc1cc(C)cc(O)c1	24.3%
CCCCc1ccc(N)cc1	11.8%
OCC(CO)(CO)COCC(CO)(CO)CO	3.21%

Source: PubChem BioAssay (Tox21)
